Experimental data taken from PubChem BioAssay (NCI).
This is part of a sample that, as a whole, favours compounds with a hit. Of some 83,000 tested, about 20% had one in any assay.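 The test compound was applied at a single concentration to cells in 96-well plates for 48 hours, and percent growth was recorded.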 Values without a mark were called inactive. The source made the active and inactive calls. How the source made its calls: active means growth percent below 10; inactive means the rest.

tested on: NCI-H23 lung; assay: NCI-60 one-dose screen, 48 h (100 = growth as untreated, 0 = no growth, -100 = all killed); conditions: 10 µM unless noted

Question: With `CCOC(=O)[C@H](CSSc1ncnc2cc[nH]c12)NC(=O)[C@@H](C)c1ccc2cc(OC)ccc2c1` as the molecule, how does the growth read?
Answer: 19.9%

Question: How did the growth turn out when `CC(C)C[C@H](NC(=O)Cn1ccc(NCc2ccccc2)cc1=O)B(O)O` was run?
Answer: 31.7%

Question: `COc1ccc(C(=O)c2cc(OC)c(OC)c(OC)c2)cc1/C=C/C(=O)c1ccc(O)cc1` was tested. Which growth did it give?
Answer: 18.5%

Question: `Cc1cccc(NC(=O)c2sc3nc4c(cc3c2N)CCC4)c1C` was tested. Which growth did it give?
Answer: 36%

Question: For `COc1cc(-c2cc(/C=C3\CCCCC3=O)[nH]n2)cc(OC)c1OC`, which growth is on record?
Answer: 95.5%

Question: With `COc1cccc(C2CC(=O)Nc3c2c(C)nn3-c2nc3ccccc3[nH]2)c1OC` (stereo not drawn) as the molecule, how does the growth read?
Answer: 50.5%

Question: For `CCNC(=O)C1CCCN1C(=O)C(CCCN=C(N)N)NC(=O)C(CC(C)C)NC(=O)C(CC(C)C)NC(=O)C(Cc1ccc(O)cc1)NC(=O)C(CO)NC(=O)C(Cc1c[nH]c2ccccc12)NC(=O)C(Cc1cnc[nH]1)NC(=O)C1CCC(=O)N1` (stereo not drawn), which growth is on record?
Answer: 87.8%

Question: With `COc1ccc(-c2nc3sccn3c2-c2ccnc(NCCCNS(=O)(=O)c3ccc(F)cc3)n2)cc1` as the molecule, how does the growth read?
Answer: 1.5% (active)

Question: How did the growth turn out when `CCCCCC(=O)OCc1ccccc1` was run?
Answer: 102%

Question: For `CN(C)c1nc(N)c(N=O)c(N)n1`, which growth is on record?
Answer: 107%

Question: For `COc1ccc(Cn2cc(COc3cc(/C=C/C(=O)c4cc(OC)c(OC)c(OC)c4)ccc3OC)nn2)cc1`, which growth is on record?
Answer: 107%

Question: Which growth does the source give for `CCOC(=O)C(Cc1ccccc1)n1c(O)c(C=Nc2ccc(C(=O)OCCN(CC)CC)cc2)sc1=O` (stereo not drawn) here?
Answer: 102%

Question: How did the growth turn out when `COc1cc(Cn2c(SCC(=O)Nc3ccc(Cl)cc3)nc3ccccc3c2=O)cc(OC)c1OC` was run?
Answer: 73%

Question: `Cc1ccc(S(=O)(=O)NCCCNc2nccc(-c3c(-c4ccccc4)nc4sccn34)n2)cc1` was tested. Which growth did it give?
Answer: 76.2%

Question: `Cc1cc(-c2ccccc2)c(C)n1Cc1ccc(Cl)cc1` was tested. Which growth did it give?
Answer: 65.8%

Question: With `CN(C)c1ccc(C2CC(c3ccccc3)=NN2/C=C2\SC(=O)NC2=O)cc1` (stereo not drawn) as the molecule, how does the growth read?
Answer: 88.7%

Question: With `C=C1C(=O)O[C@H]2[C@H]1CC/C(COC(=O)NCCc1ccc(OC)cc1)=C\CC[C@@]1(C)O[C@@H]21` as the molecule, how does the growth read?
Answer: 66.6%

Question: Which growth does the source give for `O=C(CCCn1c(=O)c2sc3ccccc3c2n2nnc(-c3ccccc3)c12)NCCc1cnc[nH]1` here?
Answer: -20.4% (active)

Question: For `O=C1c2ccccc2C(=O)c2c1oc1oc3c(c(=O)c21)c(=O)n(-c1ccccc1)c1ccccc31`, which growth is on record?
Answer: 38.2%

Question: Which growth does the source give for `COc1ccc(Cn2c(SC)nc(=O)n(Cc3ccc(Cl)cc3)c2=O)cc1` here?
Answer: 93.7%

Question: With `COc1cc(CNC(=O)CCSc2nc3ccccc3c(=O)n2Cc2cc(OC)c(OC)c(OC)c2)cc(OC)c1OC` as the molecule, how does the growth read?
Answer: 51.6%

Question: Which growth does the source give for `O=C(COc1ccccc1)N1N=C(c2ccc(Cl)cc2)CC1c1c[nH]c2ccccc12` (stereo not drawn) here?
Answer: 76.1%

Question: For `CC(=O)n1cc([C@H]2CC[C@H](c3cn(C(C)=O)c4ccccc34)c3c2[nH]c2ccccc32)c2ccccc21`, which growth is on record?
Answer: 75.7%

Question: With `CCN(CC)CCCC(C)N=c1cc(Nc2cc(=NC(C)CCCN(CC)CC)c3cc(OC)ccc3o2)oc2ccc(OC)cc12` (stereo not drawn) as the molecule, how does the growth read?
Answer: -43.3% (active)

Question: `CC1(C)OC2COC3(C(=O)O)OC(C)(C)OC3C2O1` (stereo not drawn) was tested. Which growth did it give?
Answer: 97.8%

Question: For `Cc1ccc(Cn2c(-c3nonc3N)nc3ccccc32)cc1`, which growth is on record?
Answer: 83.3%

Question: `COc1cc2nc(N3CCC[C@@H](NC4=CC(=O)c5ccccc5C4=O)C3)nc(N)c2cc1OC` was tested. Which growth did it give?
Answer: 87.2%

Question: Which growth does the source give for `O=C(Nc1ccc(Cl)cc1)c1cc(-c2ccc(F)cc2)c2sc(=O)[nH]c2n1` here?
Answer: 5.26% (active)

Question: How did the growth turn out when `Cc1cc(C)c(S(=O)(=O)N2CCN(c3cc4c(cc3F)c(=O)c(C(=O)O)cn4C3CC3)CC2)c(C)c1` was run?
Answer: 57.4%

Question: For `O=C(CCCn1c2c(sc3ccccc32)c(=O)n2nnc(-c3ccccc3)c12)NCCc1cnc[nH]1`, which growth is on record?
Answer: 23.4%

Question: With `COc1ccc2c(c1)NC(=O)CN2c1nc(NC2CC2)nc2ccccc12` as the molecule, how does the growth read?
Answer: 12.4%

Question: Which growth does the source give for `C=C1C(=O)O[C@H]2[C@H](O)[C@@H](C)CCC/C(C)=C/CC[C@@]3(C)O[C@@H]3C[C@@H]12` here?
Answer: 95.3%

Question: `COc1ccc(/C=C/C(=O)c2cc(OC)c(OC)c(OC)c2)cc1OCc1cn(Cc2ccc(F)cc2)nn1` was tested. Which growth did it give?
Answer: 103%

Question: `O=C(CCC(=O)OC1CCCC1)OC1CCCC1` was tested. Which growth did it give?
Answer: 105%

Question: For `CCN(C(=O)c1cc2ncccc2[nH]1)[C@H]1CCC[C@@H](NCc2cccc(F)c2)C1`, which growth is on record?
Answer: 97.4%

Question: How did the growth turn out when `CCCCCCCCCCCCCCCCC(Br)C(=O)O` (stereo not drawn) was run?
Answer: 110%

Question: `COc1cc2nc(Cl)nc(NCCO)c2cc1OC` was tested. Which growth did it give?
Answer: 108%

Question: Which growth does the source give for `CCOC(=O)C1=C(CSC(=S)N(C2CCCCC2)C2CCCCC2)N(C)C(=O)NC1c1ccccc1` (stereo not drawn) here?
Answer: 76.5%

Question: For `CC1=C(C#N)C(C)(C)C(C#N)=C(C)N1`, which growth is on record?
Answer: 102%

tested on: NCI-H226 lung; assay: as above; conditions: 10 µM unless noted

Question: Which growth does the source give for `CCOC(=O)[C@H](CSSc1ncnc2cc[nH]c12)NC(=O)[C@@H](C)c1ccc2cc(OC)ccc2c1` here?
Answer: 39.9%

Question: With `CC(C)C[C@H](NC(=O)Cn1ccc(NCc2ccccc2)cc1=O)B(O)O` as the molecule, how does the growth read?
Answer: -75% (active)

Question: For `COc1ccc(C(=O)c2cc(OC)c(OC)c(OC)c2)cc1/C=C/C(=O)c1ccc(O)cc1`, which growth is on record?
Answer: 58.5%

Question: Which growth does the source give for `Cc1cccc(NC(=O)c2sc3nc4c(cc3c2N)CCC4)c1C` here?
Answer: 43.7%

Question: How did the growth turn out when `COc1cc(-c2cc(/C=C3\CCCCC3=O)[nH]n2)cc(OC)c1OC` was run?
Answer: 94.6%

Question: With `COc1cccc(C2CC(=O)Nc3c2c(C)nn3-c2nc3ccccc3[nH]2)c1OC` (stereo not drawn) as the molecule, how does the growth read?
Answer: 55.1%

Question: Which growth does the source give for `CCNC(=O)C1CCCN1C(=O)C(CCCN=C(N)N)NC(=O)C(CC(C)C)NC(=O)C(CC(C)C)NC(=O)C(Cc1ccc(O)cc1)NC(=O)C(CO)NC(=O)C(Cc1c[nH]c2ccccc12)NC(=O)C(Cc1cnc[nH]1)NC(=O)C1CCC(=O)N1` (stereo not drawn) here?
Answer: 111%

Question: With `COc1ccc(-c2nc3sccn3c2-c2ccnc(NCCCNS(=O)(=O)c3ccc(F)cc3)n2)cc1` as the molecule, how does the growth read?
Answer: -4.69% (active)

Question: How did the growth turn out when `CCCCCC(=O)OCc1ccccc1` was run?
Answer: 103%

Question: For `CN(C)c1nc(N)c(N=O)c(N)n1`, which growth is on record?
Answer: 112%

Question: For `COc1ccc(Cn2cc(COc3cc(/C=C/C(=O)c4cc(OC)c(OC)c(OC)c4)ccc3OC)nn2)cc1`, which growth is on record?
Answer: 89.4%

Question: `CCOC(=O)C(Cc1ccccc1)n1c(O)c(C=Nc2ccc(C(=O)OCCN(CC)CC)cc2)sc1=O` (stereo not drawn) was tested. Which growth did it give?
Answer: 96.7%

Question: `COc1cc(Cn2c(SCC(=O)Nc3ccc(Cl)cc3)nc3ccccc3c2=O)cc(OC)c1OC` was tested. Which growth did it give?
Answer: 39.1%

Question: How did the growth turn out when `Cc1ccc(S(=O)(=O)NCCCNc2nccc(-c3c(-c4ccccc4)nc4sccn34)n2)cc1` was run?
Answer: 49.4%

Question: For `Cc1cc(-c2ccccc2)c(C)n1Cc1ccc(Cl)cc1`, which growth is on record?
Answer: 71.3%

Question: With `CN(C)c1ccc(C2CC(c3ccccc3)=NN2/C=C2\SC(=O)NC2=O)cc1` (stereo not drawn) as the molecule, how does the growth read?
Answer: 90.4%

Question: Which growth does the source give for `C=C1C(=O)O[C@H]2[C@H]1CC/C(COC(=O)NCCc1ccc(OC)cc1)=C\CC[C@@]1(C)O[C@@H]21` here?
Answer: 0.324% (active)

Question: With `O=C(CCCn1c(=O)c2sc3ccccc3c2n2nnc(-c3ccccc3)c12)NCCc1cnc[nH]1` as the molecule, how does the growth read?
Answer: 105%

Question: For `O=C1c2ccccc2C(=O)c2c1oc1oc3c(c(=O)c21)c(=O)n(-c1ccccc1)c1ccccc31`, which growth is on record?
Answer: 86.3%

Question: How did the growth turn out when `COc1ccc(Cn2c(SC)nc(=O)n(Cc3ccc(Cl)cc3)c2=O)cc1` was run?
Answer: 106%

Question: For `COc1cc(CNC(=O)CCSc2nc3ccccc3c(=O)n2Cc2cc(OC)c(OC)c(OC)c2)cc(OC)c1OC`, which growth is on record?
Answer: 70%

Question: `O=C(COc1ccccc1)N1N=C(c2ccc(Cl)cc2)CC1c1c[nH]c2ccccc12` (stereo not drawn) was tested. Which growth did it give?
Answer: 65.2%

Question: Which growth does the source give for `CC(=O)n1cc([C@H]2CC[C@H](c3cn(C(C)=O)c4ccccc34)c3c2[nH]c2ccccc32)c2ccccc21` here?
Answer: 89.4%

Question: For `CCN(CC)CCCC(C)N=c1cc(Nc2cc(=NC(C)CCCN(CC)CC)c3cc(OC)ccc3o2)oc2ccc(OC)cc12` (stereo not drawn), which growth is on record?
Answer: 2.33% (active)

Question: How did the growth turn out when `CC1(C)OC2COC3(C(=O)O)OC(C)(C)OC3C2O1` (stereo not drawn) was run?
Answer: 99.9%

Question: How did the growth turn out when `Cc1ccc(Cn2c(-c3nonc3N)nc3ccccc32)cc1` was run?
Answer: 82.7%

Question: Which growth does the source give for `COc1cc2nc(N3CCC[C@@H](NC4=CC(=O)c5ccccc5C4=O)C3)nc(N)c2cc1OC` here?
Answer: 113%

Question: `O=C(Nc1ccc(Cl)cc1)c1cc(-c2ccc(F)cc2)c2sc(=O)[nH]c2n1` was tested. Which growth did it give?
Answer: 11.6%

Question: How did the growth turn out when `Cc1cc(C)c(S(=O)(=O)N2CCN(c3cc4c(cc3F)c(=O)c(C(=O)O)cn4C3CC3)CC2)c(C)c1` was run?
Answer: 71.8%

Question: Which growth does the source give for `O=C(CCCn1c2c(sc3ccccc32)c(=O)n2nnc(-c3ccccc3)c12)NCCc1cnc[nH]1` here?
Answer: 98.5%

Question: For `COc1ccc2c(c1)NC(=O)CN2c1nc(NC2CC2)nc2ccccc12`, which growth is on record?
Answer: 65.7%

Question: Which growth does the source give for `C=C1C(=O)O[C@H]2[C@H](O)[C@@H](C)CCC/C(C)=C/CC[C@@]3(C)O[C@@H]3C[C@@H]12` here?
Answer: 80.9%

Question: With `COc1ccc(/C=C/C(=O)c2cc(OC)c(OC)c(OC)c2)cc1OCc1cn(Cc2ccc(F)cc2)nn1` as the molecule, how does the growth read?
Answer: 76.8%

Question: Which growth does the source give for `O=C(CCC(=O)OC1CCCC1)OC1CCCC1` here?
Answer: 96.3%

Question: How did the growth turn out when `CCN(C(=O)c1cc2ncccc2[nH]1)[C@H]1CCC[C@@H](NCc2cccc(F)c2)C1` was run?
Answer: 101%

Question: For `CCCCCCCCCCCCCCCCC(Br)C(=O)O` (stereo not drawn), which growth is on record?
Answer: 95.5%

Question: `COc1cc2nc(Cl)nc(NCCO)c2cc1OC` was tested. Which growth did it give?
Answer: 98.2%

Question: `CCOC(=O)C1=C(CSC(=S)N(C2CCCCC2)C2CCCCC2)N(C)C(=O)NC1c1ccccc1` (stereo not drawn) was tested. Which growth did it give?
Answer: 58.8%

Question: With `CC1=C(C#N)C(C)(C)C(C#N)=C(C)N1` as the molecule, how does the growth read?
Answer: 105%
